# Assay results as given in publication PMC4336329 (PLoS ONE, 2015).
# Out of some 310,000 compounds screened, about 14,000 (4.5%) showed an effect of 50% or more. The effect is printed as a negative number. For the sample, strong results were picked, then their nearest neighbours and some compounds at random.
# Molecular target: human ether-à-go-go-related gene (hERG) potassium channel (human, UniProt Q12809)
# Assay: primary screen, population patch clamp on CHO cells stably expressing hERG; higher = less effect of the substance
# 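Further: peak tail current of the secondary pulse compared with the same well before compound.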
# human ether-à-go-go-related gene (hERG) potassium channel, sequence (Q12809 whole entry, looked up): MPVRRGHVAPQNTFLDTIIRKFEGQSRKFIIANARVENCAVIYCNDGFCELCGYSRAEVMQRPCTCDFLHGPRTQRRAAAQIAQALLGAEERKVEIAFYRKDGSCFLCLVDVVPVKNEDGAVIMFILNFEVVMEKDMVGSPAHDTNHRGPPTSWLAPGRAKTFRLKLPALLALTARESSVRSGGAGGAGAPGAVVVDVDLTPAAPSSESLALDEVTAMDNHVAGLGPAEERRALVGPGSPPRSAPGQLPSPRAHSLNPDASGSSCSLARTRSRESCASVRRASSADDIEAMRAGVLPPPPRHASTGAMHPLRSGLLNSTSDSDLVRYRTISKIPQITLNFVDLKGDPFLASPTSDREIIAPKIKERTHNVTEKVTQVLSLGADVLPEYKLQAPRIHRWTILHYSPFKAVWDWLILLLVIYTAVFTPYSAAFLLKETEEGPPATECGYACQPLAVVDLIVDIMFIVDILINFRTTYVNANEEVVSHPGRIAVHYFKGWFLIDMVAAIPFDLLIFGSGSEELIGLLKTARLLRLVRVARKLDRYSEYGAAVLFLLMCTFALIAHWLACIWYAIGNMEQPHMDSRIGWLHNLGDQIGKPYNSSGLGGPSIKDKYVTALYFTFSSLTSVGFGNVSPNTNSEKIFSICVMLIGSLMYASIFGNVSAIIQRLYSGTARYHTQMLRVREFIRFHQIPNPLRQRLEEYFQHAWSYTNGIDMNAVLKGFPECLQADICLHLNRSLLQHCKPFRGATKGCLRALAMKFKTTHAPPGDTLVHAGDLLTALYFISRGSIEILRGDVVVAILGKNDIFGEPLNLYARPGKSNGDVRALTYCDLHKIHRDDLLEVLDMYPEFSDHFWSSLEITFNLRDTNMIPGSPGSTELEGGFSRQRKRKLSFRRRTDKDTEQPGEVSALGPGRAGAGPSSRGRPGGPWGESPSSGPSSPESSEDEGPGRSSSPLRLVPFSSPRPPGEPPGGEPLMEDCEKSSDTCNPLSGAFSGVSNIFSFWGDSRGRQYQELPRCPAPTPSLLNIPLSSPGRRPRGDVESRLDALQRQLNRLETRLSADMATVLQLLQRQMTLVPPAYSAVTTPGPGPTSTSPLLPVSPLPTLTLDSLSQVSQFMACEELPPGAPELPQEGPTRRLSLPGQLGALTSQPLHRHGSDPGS
row,Structure (SMILES),"hERG current change (%, negative = inhibition) at 10uM [%]"
1,Cc1nnsc1C(=O)Nc1ccccc1,18.2
2,Cn1c(=O)c(C(=O)CN2CCOCC2)c(N)n(Cc2ccccc2)c1=O,-13.2
3,CN(CCCNC(=O)CSc1cc(=O)n(C)c2ccc(Cl)cc12)Cc1ccccc1,-61.2
4,COc1ccc(CCN2C(=O)C3C4CC(C5C(C(=O)N/N=C\c6ccc(Cl)cc6)=NOC45)C3C2=O)cc1OC (stereo not drawn),-67.7
5,Cc1ccc(S(=O)(=O)N(C)c2nc3ccccc3[nH]c2=S)cc1,4.41
6,COc1ccccc1C(=O)NCCC(=O)N1CCCCCCC1,4.61
7,Cc1cc(Cc2ccc([N+](=O)[O-])cc2)c(C)cn1,-57.8
8,COc1ccc(C(=O)C2CCCN(C3Cc4ccccc4C3)C2)c(OC)c1 (stereo not drawn),-76.5
9,O=C(NC1CCCCCC1)c1ccc2c(=O)n3c(nc2c1)CCCCC3,-51
10,Cc1ccc(CN(CC(=O)NCc2ccccn2)S(=O)(=O)c2ccccc2)cc1,-23.9
11,COc1ccc(-n2nnnc2/C=C\Nc2ccc(C)cc2)cc1,16
12,O=C(O)C1(c2ccccc2)CCN(S(=O)(=O)c2cccs2)CC1,5.95
13,CCc1ccc(N(CC(=O)NC(C)C)C(=O)CCC(=O)Nc2nccs2)cc1,13.4
14,CC(=O)NCC(=O)OCc1ccc([N+](=O)[O-])cc1,3.26
15,CC(=O)Nc1ccc(S(=O)(=O)N2CCC(C(=O)NC3CCCC3)CC2)cc1,-0.813
16,Cc1ccc(NC(=O)C2CCCN(C(=O)c3ccc(Cl)cc3)C2)cc1 (stereo not drawn),-33.4
17,Cc1noc(C)c1NC(=O)NCCN1CCN(Cc2ccccc2)CC1,13.7
18,Cc1onc(-c2c(F)cccc2Cl)c1C(=O)O/N=C(\N)c1ccc([N+](=O)[O-])o1,-16.8
19,CCC(Oc1ccccc1)C(=O)N(Cc1ccccc1)c1ccccn1 (stereo not drawn),-6.96
20,Fc1ccc(NC(=S)N2CCN(C/C=C/c3ccccc3)CC2)c(F)c1,-25.8
21,CN(c1ccc(C(=O)NCCSCc2c(F)cccc2Cl)cc1)S(C)(=O)=O,1.6
22,CCc1noc(C)c1C(=O)N1CCCC(C(=O)c2cc(F)ccc2OC)C1 (stereo not drawn),18.6

row,Structure (SMILES),"hERG current change (%, negative = inhibition) at 10uM [%]"
1,COc1cc2c(cc1OC)CN(C(=O)C(C)(C)C)CC2,17.6
2,CCCCNC(=O)/C(=C\c1ccc([N+](=O)[O-])o1)NC(=O)c1ccccc1,-39.8
3,CCCCOC(=O)CN1C(=O)c2ccc(C(=O)OCCCC)cc2C1=O,4.54
4,CC(=O)c1cc(C#N)c(SCc2ccc([N+](=O)[O-])cc2)nc1C,17.7
5,CCCNC(=O)c1cc(Cl)c(NC(=O)C2=CSCCO2)cc1OC,16.5
6,CCCCCCCNC(=O)C1(CC2CC(c3ccc(Cl)cc3)=NO2)CCN(C(=O)CCCCCBr)CC1 (stereo not drawn),-79
7,CCOC(=O)c1c(CN(CC)CC)n(C)c2cc(Br)c(O)cc12.Cl,-73.6
8,CCOC(=O)c1ccc(-n2c(CN3CCN(CCO)CC3)nc3ccc([N+](=O)[O-])cc3c2=O)cc1,-25.1
9,Clc1ccc2oc(-c3ccccn3)nc2c1,-0.352
10,Cc1sc2ncnc(N3CCC(C(=O)N(C)CC(=O)Nc4ccccc4Br)CC3)c2c1C,-65.8
11,Cc1cc(C)c(NC(=O)CSc2nc3ccccc3c(=O)n2CCCN2CCOCC2)c(C)c1,-47.6
12,Cc1nc2ccccn2c1C(=O)NC1CCCC1,16.2
13,Cc1ccccc1CNc1nnnn1C,12.4
14,CCN(CC)Cc1ccccc1Sc1ccccc1.O=C(O)/C=C\C(=O)O,-53.3
15,Cc1nc2c(-c3ccccc3)cnn2c(N2CCOCC2)c1C,11.8
16,COc1ccc(CNC(=O)CN(C)Cc2ccc(SC)cc2)cc1,-65.2
17,O=C(COc1ccccc1Br)NCCc1nc2ccccc2[nH]1,-65.3
18,Cc1cc(=O)n(C)c(=O)n1CCCCCCN1CCCC1.O=C(O)C(=O)O,8.96
19,COc1ccc(NC(=O)O/N=C/c2ccccc2)cc1,-2.52
20,O=c1c(NCCc2ccc(Cl)cc2)c(-c2ccccc2)c1=O,5.81
21,CC(C)Oc1cccc(C(=O)NC(=S)Nc2ccccc2)c1,-7.26
22,O=C(CNC(=O)c1ccc(Cl)cc1Cl)OCN1C(=O)c2ccccc2C1=O,3.68

row,Structure (SMILES),"hERG current change (%, negative = inhibition) at 10uM [%]"
1,COc1ccc(OCC(NS(=O)(=O)c2ccc(-n3cnnn3)cc2)C(C)C)cc1 (stereo not drawn),-52.2
2,CCCN1C=CC(=CC=C(C#N)C#N)C=C1,-3.42
3,O=C(/C=C/c1ccccc1)N1CCN(c2c(Cl)cccc2[N+](=O)[O-])CC1,-20.8
4,C/C(=N\NC(=O)c1ccc(F)cc1)c1ccc(N2CCOCC2)cc1,-16.7
5,Cc1ccc(NS(=O)(=O)c2ccc3c(c2)c(=O)n(C)c(=O)n3C)cc1F,-15.5
6,Cc1ccc(S(=O)(=O)N2CCCCC2)cc1NC(=O)Cn1ccc(C(F)(F)F)n1,-8.63
7,CCCC(=O)Nc1ccc2oc(-c3ccncc3)nc2c1,5.92
8,CCN(CC)S(=O)(=O)c1cccc(C(=O)N/N=C/c2ccc(O)c(O)c2O)c1,11.4
9,COc1ccc2c(C)cc(SCc3c(C)noc3C)nc2c1,-17
10,CCCn1nnnc1NCc1ccc(OC)cc1,15.3
11,Cc1ccccc1NC(=O)N1CCN(C/C=C/c2ccccc2)CC1,-22.7
12,Cc1ccc2c(C)nc(Nc3ncc4c(n3)CCCC4=O)nc2c1,-12.4
13,O=C(c1cnc2ccccc2n1)N1CCN(c2ccc(C(F)(F)F)cn2)CC1,-17.1
14,O=C(O)c1cc(NS(=O)(=O)c2ccc(NCc3ccccc3)c([N+](=O)[O-])c2)cc(C(=O)O)c1,20.9
15,COc1cc(C=O)ccc1OCC(=O)N1CCOCC1,2.65
16,COc1cccc(CC2(CO)CCCN(CC3=Cc4cc(Cl)ccc4OC3)C2)c1 (stereo not drawn),-7.49
17,CCOc1ccc(C(O)Cn2c(=N)n(CCN3CCCCC3)c3ccccc32)cc1.Cl (stereo not drawn),-77.2
18,O=C(CSc1cccc[n+]1[O-])Nc1ccc2c(c1)OCO2,6.96
19,O=C(CSc1nc2ccc(Cl)cc2[nH]1)c1c[nH]c2ccccc12,26.8
20,COc1ccc(CCNC(=O)CCCOc2ccc(Cl)cc2)cc1OC,-15.3
21,CSc1ccc(C2Nc3ccccc3-c3cc(C)nn32)cc1 (stereo not drawn),-3.75
22,N#CCc1c(C#N)c(N)nc(N2CCN(S(=O)(=O)c3ccccc3F)CC2)c1C#N,-9.75

row,Structure (SMILES),"hERG current change (%, negative = inhibition) at 10uM [%]"
1,CCOc1cc(/C=N/n2cnnc2)ccc1OS(=O)(=O)c1ccccc1,-57.7
2,COc1ccc(N2C(=O)c3ccccc3NC23CCC(C)CC3)cc1 (stereo not drawn),4.35
3,COc1ccc(-c2csc3nc(-c4ccccc4)oc(=O)c23)cc1OC,14.3
4,CC(=O)N1c2ccc(Cl)cc2C2OCCC2C1c1ccco1 (stereo not drawn),9.11
5,Cc1ccc(Cc2nnc(SCC(=O)Nc3ccc(C)cc3C)[nH]c2=O)cc1,5.33
6,CCOc1ccc(CNc2nc3ccccc3n2CCN2CCOCC2)cc1.Cl,-64.2
7,NNC(=O)CNc1cccc(Cl)c1,15.4
8,CCN1CCCC1CNC(=O)Cn1ncc2c(=O)oc3ccc(C)cc3c21 (stereo not drawn),-2.33
9,CCCNC(=O)CN(CCc1ccccc1)S(C)(=O)=O,8.94
10,OCCC1CN(Cc2cnc(-c3ccccc3)s2)CCN1Cc1ccccc1 (stereo not drawn),-57.5
11,Cn1c(=O)c2c(nc(SCC(=O)NCc3ccc4c(c3)OCO4)n2Cc2ccccc2)n(C)c1=O,-46.9
12,O=C(O)c1ccccc1C(=O)c1ccc(Oc2ccccc2)cc1,8.12
13,CCSC(=O)NC12CC3CC(CC(C3)C1)C2,6.27
14,Cc1cc(OC(C)C(=O)NC2CCN(Cc3ccccc3)CC2)c2c(C)cc(=O)oc2c1 (stereo not drawn),-15.2
15,Cc1cc(-c2ccccc2)nc(SCc2ccc(C(=O)O)cc2)n1,23.8
16,O=C(COc1ccccc1)N1CCc2ccccc2C1,10
17,O=C(CCC(=O)N1CCOc2ccc(Cl)cc21)NCCCN1CCOCC1,6.57
18,Cl.O=C(CCN1CCN(C/C=C/c2ccccc2)CC1)Nc1ccccc1Cl,-76.4
19,COc1ccc(CCC(=O)N2CCN(C3CCCCC3)CC2)cc1,-69.1
20,O=C(C1=C[C@@H](C2CC2)C[C@@H](OCc2ccc(CO)cc2)O1)N1CCN(Cc2ccc3c(c2)OCO3)CC1,-51.7
21,CCN1CCN(C(CNS(=O)(=O)c2ccc(OC)c(C)c2)c2cccnc2)CC1 (stereo not drawn),-70.2
